Results reported in the supplement of paper PMC6555819.

Tests used:
Assay in all cases: PBM binding z-score (relative to random genomic background probes); higher = stronger binding; sequences stand for … in GC…GCGATTGACAGCGTAGAATGAAGG
[1] = test system: FXR:RXRa (NR concentration 270 nM, RXRa partner concentration 90 nM)
Method in brief: (§1)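 Binding z-scores take random background probes as their reference. They come from custom Agilent 4×180K protein-binding microarrays incubated 1 h with ligand-free nuclear receptor dimers, with antibodies against each partner (one per run) detecting binding. Scanned fluorescence was regression-normalized.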

[2] = test system: LXRa:RXRa (NR concentration 270 nM, RXRa partner concentration 90 nM)
Method in brief: as §1

[3] = test system: LXRa homodimer (NR concentration 270 nM)
Method in brief: as §1

[4] = test system: LXRb:RXRa (NR concentration 270 nM, RXRa partner concentration 90 nM)
Method in brief: as §1

[5] = test system: LXRb homodimer (NR concentration 270 nM)
Method in brief: as §1

[6] = test system: PPARa:RXRa (NR concentration 270 nM, RXRa partner concentration 90 nM)
Method in brief: as §1

[7] = test system: PPARg:RXRa (NR concentration 180 nM, RXRa partner concentration 90 nM)
Method in brief: as §1

[8] = test system: PPARg:RXRa 270nM:90nM, anti-RXR (NR concentration 270 nM, RXRa partner concentration 90 nM)
Method in brief: as §1

[9] = test system: PPARg:RXRa 30nM:10nM, anti-RXR (NR concentration 30 nM, RXRa partner concentration 10 nM)
Method in brief: as §1

[10] = test system: PPARg:RXRa 90nM:30nM, anti-RXR (NR concentration 90 nM, RXRa partner concentration 30 nM)
Method in brief: as §1

[11] = test system: PPARg:RXRa DBDmut IVT, anti-RXR (DBD mutation: RXRa K156A/R161A, NR concentration 270 nM, RXRa partner concentration 90 nM)
Method in brief: as §1

[12] = test system: PPARg:RXRa IVT, anti-PPARg (NR concentration 270 nM, RXRa partner concentration 90 nM)
Method in brief: as §1

[13] = test system: PPARg DBDmut IVT, anti-PPARg (DBD mutation: PPARg1 K132A/R137A, NR concentration 270 nM)
Method in brief: as §1

[14] = test system: PPARg homodimer (NR concentration 180 nM)
Method in brief: as §1

[15] = test system: PXR:RXRa (NR concentration 270 nM, RXRa partner concentration 90 nM)
Method in brief: as §1

[16] = test system: PXR homodimer (NR concentration 270 nM)
Method in brief: as §1

[17] = test system: RARa:RXR (NR concentration 270 nM, RXRa partner concentration 90 nM)
Method in brief: as §1

[18] = test system: RARa homodimer (NR concentration 270 nM)
Method in brief: as §1

[19] = test system: RARb:RXRa (NR concentration 270 nM, RXRa partner concentration 90 nM)
Method in brief: as §1

Row | Sequence | PBM binding z-score [1] | PBM binding z-score [2] | PBM binding z-score [3] | PBM binding z-score [4] | PBM binding z-score [5] | PBM binding z-score [6] | PBM binding z-score [7] | PBM binding z-score [8] | PBM binding z-score [9] | PBM binding z-score [10] | PBM binding z-score [11] | PBM binding z-score [12] | PBM binding z-score [13] | PBM binding z-score [14] | PBM binding z-score [15] | PBM binding z-score [16] | PBM binding z-score [17] | PBM binding z-score [18] | PBM binding z-score [19]
1 | CGAACTAGGTCAAAGGAGAGTGAAAGGCGACGTA | 3.72 | 2.61 | -0.0759 | 1.64 | -0.486 | 5.05 | 8.9 | 7.8 | 7.23 | 8.14 | 8.02 | 7.99 | 0.59 | 0.681 | 1.1 | -0.124 | 1.85 | -0.114 | 3.65
2 | CGAACTAGGTCACCTGGACAGTGAAGAGGTTGGA | 3.92 | 2.38 | 0.0453 | 1.79 | -0.443 | 5 | 8.13 | 6.5 | 4.2 | 5.86 | 8.17 | 8.6 | -0.299 | 1.42 | 1.46 | 0.15 | 2.53 | -0.115 | 4.05
3 | ATATGTAGGGTAGGGTCATTCAGAAAGTAGGGAA | 4.09 | 4.09 | 2.32 | 5.19 | 4.59 | 5.28 | 7.32 | 5.53 | 3.19 | 4.91 | 6.28 | 5.96 | 4.11 | 2.93 | 4.39 | 2.67 | 4.44 | 2.33 | 3.21
4 | CGAACTAGGTCACCAGGTCAGTGAAGAGGTTGGA | 4.69 | 3.38 | 0.525 | 2.7 | -0.48 | 5.78 | 9.48 | 7.31 | 5.4 | 7.06 | 8.35 | 8.61 | 0.92 | 2.94 | 3.16 | 0.301 | 4.36 | 1.02 | 4.61
5 | ATATATAGGTTAGGGTCATTCAGAAAGTAGGGAA | 5.26 | 4.34 | 1.79 | 4.71 | 2.26 | 5.6 | 8.16 | 6.57 | 4.73 | 6.58 | 6.92 | 6.72 | 2.87 | 4.26 | 4.79 | 2.81 | 5.43 | 2.83 | 3.58
6 | CGAACTCGGTCACCAGGACAGTGAAGAGGTTGGA | 0.841 | 0.683 | 0.119 | -0.176 | -1.17 | 1.76 | 1.91 | 1.64 | -0.104 | 0.606 | 4.23 | 3.87 | -0.647 | 0.233 | 0.0316 | -0.302 | 0.493 | -0.227 | 2.69
7 | CGAACTAGGTCACCAGGACAATGAAGAGGTTGGA | 3.54 | 2.55 | 0.00967 | 1.74 | 0.0583 | 5.41 | 8.69 | 6.83 | 4.53 | 6.43 | 7.84 | 9.01 | 1.88 | 1.94 | 1.49 | 0.22 | 2.43 | 0.0185 | 4.21
8 | ATATGTAGCTTAGGGTCATTCAGAAAGTAGGGAA | 4.3 | 4.47 | 1.67 | 4.49 | 1.7 | 4.7 | 2.42 | 3.28 | 1.35 | 2.4 | 0.587 | 2.1 | 1.21 | 1.78 | 4.04 | 0.915 | 4.2 | 1.36 | 3.24
9 | CGAACTAGGTCAAAGGACAGTGGAAGGCGACGTA | 3.72 | 2.62 | -0.0912 | 1.47 | -0.761 | 5.49 | 9.71 | 8.34 | 8.02 | 9.05 | 8.19 | 8.49 | 1.31 | 1.21 | 0.947 | -0.227 | 1.74 | 0.262 | 3.93
10 | CGAACTAGGTCTCCAGGACAGTGAAGAGGTTGGA | -0.128 | -0.769 | -0.494 | -0.832 | -1.01 | 0.539 | 0.908 | 0.999 | -0.187 | 0.153 | 4.77 | 4.03 | -0.626 | 0.0186 | -0.409 | -0.39 | -0.238 | -0.356 | 0.216
11 | CGAACTTGGTCAAAGGACAGTGAAAGGCGACGTA | -0.082 | -0.109 | -0.799 | -0.227 | -0.688 | 1.25 | 3.15 | 4.34 | 2.21 | 4.07 | 0.58 | 1.75 | -0.436 | 0.499 | -0.152 | -0.326 | 0.232 | -0.498 | 1.83
12 | CGAACTAGGTCACTAGGACAGTGAAGAGGTTGGA | 2.63 | 1.57 | -0.199 | 0.869 | -0.496 | 4.78 | 8.29 | 6.68 | 3.9 | 6.28 | 7.81 | 8.81 | 2.32 | 1.48 | 0.625 | 0.00587 | 1.68 | 0.195 | 3.62
13 | CGAGCTAGGTCACCAGGACAGTGAAGAGGTTGGA | 3.66 | 2.28 | -0.245 | 1.56 | -0.77 | 3.81 | 3.74 | 3.66 | 0.712 | 2.68 | 3.94 | 4.43 | -1.08 | 1.48 | 1.35 | -0.379 | 2.36 | 0.327 | 4.16
14 | ATATGTAGGTTAGGGTCGTTCAGAAAGTAGGGAA | 2.59 | 2.54 | 0.724 | 3.09 | 1.65 | 4.31 | 5.88 | 4.99 | 2.44 | 4.12 | 6.06 | 6.47 | 2.98 | 2.38 | 2.11 | 1.67 | 2.37 | 1.51 | 1.92
15 | CGAACTAGGTCACAAGGACAGTGAAGAGGTTGGA | 3.87 | 2.13 | 0.193 | 1.57 | -0.115 | 5.01 | 8.73 | 7.01 | 4.93 | 6.82 | 8.39 | 9.03 | 1.5 | 3.52 | 1.25 | 0.516 | 2.14 | 0.713 | 4.09
16 | CGAACTATGTCACCAGGACAGTGAAGAGGTTGGA | 0.32 | 0.0175 | -0.0452 | -0.257 | -0.182 | 1.17 | 1.5 | 1.26 | 0.318 | 0.775 | 4.52 | 3.71 | 0.886 | 0.475 | -0.0276 | -0.042 | 0.322 | 0.192 | 0.847
